Reference: publication PMC5540273 (PLoS ONE, 2017)

What follows are compounds tested on CDK9. Conditions: concentration: 1 μM, replicates: in singlicate; n = 1.
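Further: KINOMEscan kinase panel screen.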

| Structure (SMILES) | %Inh |
| --- | --- |
| CN1CCN(CCCNc2nccc(-c3c(-c4ccc(F)cc4)nn4cc(C(F)(F)F)ccc34)n2)CC1 [GW621581] | 0% |
| C[C@@H]1CC[C@@H](C(=O)Nc2ccccc2)CN1c1cc(-c2ccc3c(N)n[nH]c3c2)nc(N)n1 [GSK2286062] | 4% |
| Cl.Cl.NCC(NCc1ccc(-c2ccnc3[nH]ccc23)s1)c1ccccc1 (stereo not shown) [GSK1321565] | 0% |
| Nc1n[nH]c2cnc(-c3ccccc3)cc12 [SB-642124] | 53% |
| COc1cccc(NC(=O)NC2CCN(c3ccnc(Nc4cc(OC)c(OC)c(OC)c4)n3)C2)c1 (stereo not shown) [GSK1379763] | 10% |
| COc1cccc(C(=O)Nc2cccc(Oc3ccc4nc(NC(=O)C5CC5)cn4n3)c2)c1 | 0% |
| c1ccc(-c2n[nH]cc2Nc2ccnc3ccccc23)nc1 [GW694077] | 0% |
| O=C(Nc1cccc(-c2nn3ccccc3c2-c2ccnc(Nc3cccc(C(F)(F)F)c3)n2)c1)c1c(F)cccc1F [GSK292658] | 0% |
| CSc1cccc2c(-c3ccncn3)c(-c3ccc(F)cc3)nn12 [GW514786] | 0% |
| COc1ccc(CNC(=O)NC2CCN(c3ccnc(Nc4ccc(F)cc4)n3)CC2)cc1 [GSK1379788] | 0% |
| COCCOCCOc1cc2ncc3c4ccc(C#N)cc4[nH]c3c2cc1OC | 0% |
| FC(F)(F)c1ccc(/C=C/c2cncnc2Nc2ccc3[nH]c(Cc4ccccc4)nc3c2)cc1 [GW709199] | 0% |
| COc1cc(Nc2nccc(N3CCC(NC(=O)Nc4cccc(C(C)=O)c4)C3)n2)cc(OC)c1OC (stereo not shown) [GSK1379753] | 0% |
